SW480 rereplic = DNA re-replication induction in SW480 cells; Potency, µM (highest dose often 46.1 µM), for the others: at the top dose re-replication activation, most hits filed as activators; SW480 DNA re-replication, Hoechst DNA content imaging, 48 h; actives 1.8% (n = 340,000); further: % of control where 0% means no effect; nearly all actives have a fitted effect of over 55% in size
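250 cells/well; 23 nL cpd via pin tool; 48 hr, 37 C, 5% CO2; Hoechst 40 min; imager read of total nuclear intensity, ex 405/em 500-530 nm.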
ELG1 repair inh = blocks ELG1-dependent DNA repair in HEK293T cells; HEK293T ELG1-luciferase reporter, luminescence, 16 h; DNA damage induced by 5-fluorouridine; Potency, µM (top dose mostly 46.1 µM), without a hit: at the top dose activity change, negative = inhibition, hits mostly inhibitors; actives 2.3% (n = 330,000); AID 504467; further: on the % scale 0 is the no-effect control and ±100 the full control effect; nearly all actives have a fitted effect of over 55% in size
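In this reporter screen, reduction of luminescence relative to DMSO vehicle indicated activity. Compounds and 5-fluorouridine were added together to 2,000 cells per well, incubated for 16 hr at 37 °C, then developed with ONE-Glo.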
KB-V1 MDR tox = kills drug-selected multidrug resistant KB-V1 cells; KB-V1 MDR cells viability, CellTiter-Glo, 72 h; Potency, µM (top dose mostly 46.1 µM), hits mostly cytotoxic; actives 3.4% (n = 400,000); further: on the % scale 0 is the no-effect control and ±100 the full control effect; nearly all actives have a fitted effect of over 60% in size
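Cytotoxicity via CellTiter-Glo luminescence after 72 h compound exposure at 37 degrees C. Cells: drug-selected KB-V1 line, DMEM phenol-red free plus 10% FBS. Compounds tested at multiple concentrations; normalized data fitted to concentration-effect curves.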
KB-3-1 cytotox = kills parental KB-3-1 adenocarcinoma cells | actives 1.4% (n = 400,000) | Potency, µM (titrated, usually from 46.1 µM), actives largely listed as cytotoxic | KB-3-1 viability, CellTiter-Glo ATP luminescence, 72 h | AID 1347075; further: on the % scale 0 is the no-effect control and ±100 the full control effect; nearly all actives have a fitted effect of over 60% in size
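Parental KB-3-1 viability, qHTS format: 72 h compound exposure, 37 °C; CellTiter-Glo; media-only wells and DMSO plates as controls; concentration-effect fits on corrected data.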
MCF10A rerep = induces DNA re-replication in MCF 10a normal breast cells; Potency, µM (highest dose often 46.1 µM), without a hit: top-dose activity, positive = re-replication, hits mostly activators; actives 2.9% (n = 350,000); AID 624296; MCF 10A DNA re-replication, Hoechst nuclear intensity, 48 h; further: % of control where 0% means no effect; nearly all actives have a fitted effect of over 50% in size
Active calls of the source: *; i = inactive; u = inconclusive; x = no result shown; ! = not active in a repeat; [ ] = dose if it differs, or a comment. The list is not random: actives were taken first. Their share in the collection is about 8.2%. The call rests on the fitted dose curve; in most records, active means well fitted curve in the direction sought with a large enough effect; inconclusive means small, poorly fitted or top-dose-only effect, or another doubt; inactive means no such curve, though single readings can be large; an effect the other way counts as inactive or inconclusive. Potency means the concentration at half of the fitted maximal effect.

SMILES | SW480 rereplic | ELG1 repair inh | KB-V1 MDR tox | KB-3-1 cytotox | MCF10A rerep
COc1cc(OC)c(NC(=O)c2c(C)nn(-c3ccc(C)cc3)c2-n2cccc2)cc1Cl | x | x | u | 23.1µM* | x
O=C(NC1CCCCC1)c1sc(=S)n2c1[nH]c(=O)c1ccccc12 | -8.4% | -19.3% | 20.6µM* | u | u
COc1ccc(-c2cc(C(F)(F)F)nc(S(=O)(=O)CCC(=O)N3CCOCC3)n2)cc1 | u | u | u | u | 8.2µM*
O=C1Cc2cc(S(=O)(=O)N3CCN(c4ccc(Cl)cc4)CC3)ccc2N1 | x | x | u | i | x
COc1ccc(C2C3=C(CC(C)(C)CC3=O)Oc3ncn(Cc4ccccc4)c(=N)c32)cc1 (centres undefined) | u | u | 3.26µM* | i | 16.4µM*
O=C1C=C(C#Cc2ccccc2)C[C@@H](c2ccc(F)cc2)C1 | x | x | i | u | x
c1c2c(cc3sc(N4CCOCC4)nc13)OCO2 | -7.9% | u | i | i | 24.6%
CCOC(=O)COc1ccc2c(C#N)c3ccccn3c2c1 | u | -2.9% | i | i | 20.6µM*
CCOc1ccc(N(CC(=O)N2CCN(c3ccc(F)cc3)CC2)S(=O)(=O)c2c(C)noc2C)cc1 | 23.1µM* | 3.3% | i | i | -1.0%
COc1ccc2cc(C(=O)/C=C/c3cc(OC)c(O)c(OC)c3)ccc2c1 | u | -13.0% | i | u | 9.2µM*
Nc1c(C(=O)N/N=C/c2ccc(F)cc2)oc2nc(-c3ccccc3)cc(-c3ccco3)c12 | 355.4% | -24.8% | i | i | 20.6µM*
COc1cccc(NC(=O)CSc2nnc(Cc3cccs3)n2-c2ccc(C)cc2)c1 | 1.8% | u | 8.2µM* | i | 7.6%
O=C1CCNc2ccc(-c3ccccc3)cc21 | 25.8% | u | i | i | 23.1µM*
CC(C)Nc1nc2c(S(=O)(=O)c3cccc(Cl)c3)nnn2c2ccsc12 | x | x | i | i | x
O=C(N/N=C/c1ccc(O)cc1O)c1ccc(NC(=O)C2CCCCC2)cc1 | 16.4µM* | 7.6% | i | u | u
CCOC(=O)c1c(C)cc2c(CO)n[nH]c(=O)c2c1C | x | x | 0.82µM* | i | x
CCOc1ccc(S(=O)(=O)Nc2cc(S(=O)(=O)N(CC)CC)ccc2N2CCCC2)cc1 | u | -28.3% | 2.59µM* | u | -55.0%
C#CCn1c2ccccc2c2nc3ccccc3nc21 | -1.7% | 2.4% | 18.4µM* | i | -9.2%
OCC[N+]1(CCc2ccccc2)CCOCC1 | x | x | i | i | x
Cc1ccc(-c2c(C(=O)Nc3ccccc3F)oc(=O)c3ccccc23)cc1 | x | x | i | i | x
CCOC(=O)N1CCC(NC(=O)c2ccc3c(c2)N=C(CC)c2cc(C)ccc2S3)CC1 | u | u | u | 7.31µM* | u
COc1ccc(/C=C/c2ccc3ccccc3[n+]2C)cc1OC | -29.2% | u | i | 10.3µM*! | -7.9%
CC(C)(C)NC(=O)CN(C(=O)c1ccc(CN2CCOCC2)o1)c1ccc2c(c1)OCCO2 | 3.6% | 5.9% | i | i | 15.1%
CCN1C(=O)N/C(=C/c2cc(C)n(Cc3ccccc3)c2C)C1=O | u | u | i | i | u
Cc1c(-c2ccc(Cl)cc2)c(=O)oc2c(CN3CCN(CCO)CC3)c(O)ccc12 | x | x | i | i | x
SMILES | SW480 rereplic | ELG1 repair inh | KB-V1 MDR tox | KB-3-1 cytotox | MCF10A rerep
N#CCCn1cc(/C=C(\C#N)c2nc3ccccc3s2)c(-c2ccc(F)cc2)n1 | 14.0% | 4.3% | i | i | 10.1%
N#Cc1c(-c2ccccc2)nc(SCC(=O)N(c2ccccc2)c2ccccc2)[nH]c1=O | -0.3% | 5.5% | i | i | 1.3%
O=C(Nc1ccccc1)NC1(C(=O)N2CCN(c3ncccn3)CC2)CCCCC1 | -2.4% | 5.7% | i | i | -3.3%
Cc1ccc2cc(CN(C(=O)c3cccs3)c3ccccc3)c(=O)[nH]c2c1 | u | u | i | i | u
Clc1ncnc2c1oc1ccccc12 | 29.6% | u | i | u | 6.5%
CC1CCN2c3cc(Cl)ccc3CC3(C(=O)OC(C)(C)OC3=O)C2C1 (centres undefined) | x | x | i | i | x
O=C(C[n+]1cccc2cccc(O)c21)c1ccc(Cl)cc1 | x | x | i | i | x
Cc1ccsc1C(=O)Nc1cc(Cl)ccc1-n1cncn1 | -34.7% | x | i | i | 4.8%
COc1ccc(C2C(C#N)=C(N)OC3=C2C(=O)CC(C)C3)c(OC)c1OC (centres undefined) | -9.1% | 0.7% | i | i | 5.1%
COc1ccc(OC)c(NC(=O)Cn2cc(C(=O)c3ccco3)c3ccccc32)c1 | -2.4% | u | 23.1µM* | i | 3.9%
OCC1(Cc2cccc(C(F)(F)F)c2)CCN(Cc2cc(F)cc(F)c2)CC1 | u | -14.3% | u | u | 23.1µM*
CCCC#Cc1cnc2c(c1)C(=O)N([C@H](C)CO)C[C@@H](C)[C@H](CN(C)S(=O)(=O)c1cccc(OC)c1)O2 | x | x | i | i | x
O=C(NCCN1CCOCC1)C(=O)NCC1OCCN1S(=O)(=O)c1ccc(Cl)cc1 (centres undefined) | x | x | i | i | x
COc1ccc(CN(CCC(c2ccc(F)cc2)C2CCOC(C)(C)C2)C(=O)c2ccco2)cc1 (centres undefined) | 4.6% | 10.3µM* | u | u | 23.1µM*
N#CC1=C(N)NC(SCC(=O)Nc2ccc(Br)cc2)=C(C#N)C12CCCCC2 | 9.8% | 23.1µM* | i | i | u
O=C(NCC1CCCO1)c1ccccc1OCc1ccc(Cl)cc1 (centres undefined) | 2.7% | -21.8% | 3.66µM* | i | 6.8%
Cc1sc2nc(SCC(=O)NCCO)n(C)c(=O)c2c1C | 1.5% | 2.1% | u | i | -0.1%
S=C(NCc1ccco1)Nc1ccc(Cl)cc1 | 5.2% | u | i | i | -0.4%
O=C(NCc1ccccc1)NC1(C(=O)N2CCN(c3ncccn3)CC2)CCCCC1 | 4.3%[9.22 µM] | 0.9% | i | i | 23.1µM*
Cc1cc(-c2ccccc2)n[nH]1 | -17.9% | u | i | i | 0.651µM*
Cc1ccc(S(=O)(=O)N/N=C/c2cccc([N+](=O)[O-])c2)cc1 | -72.9% | 10.1% | u | i | u

Source: PubChem BioAssay (National Center for Advancing Translational Sciences (NCATS))
